# The campaign covered roughly 310,000 compounds. About 14,000 (4.5%) showed an effect of 50% or more. Effects have a minus sign here. This is one part of a sample in which strong results are shown more often than they occur.
# Biological target: human ether-à-go-go-related gene (hERG) potassium channel (human, UniProt Q12809)
# Experiment: primary screen, population patch clamp on CHO cells stably expressing hERG; higher = less effect of the substance
# 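Note: peak tail current of the secondary pulse compared with the same well before compound.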
# Sequence of human ether-à-go-go-related gene (hERG) potassium channel (Q12809 whole entry, looked up): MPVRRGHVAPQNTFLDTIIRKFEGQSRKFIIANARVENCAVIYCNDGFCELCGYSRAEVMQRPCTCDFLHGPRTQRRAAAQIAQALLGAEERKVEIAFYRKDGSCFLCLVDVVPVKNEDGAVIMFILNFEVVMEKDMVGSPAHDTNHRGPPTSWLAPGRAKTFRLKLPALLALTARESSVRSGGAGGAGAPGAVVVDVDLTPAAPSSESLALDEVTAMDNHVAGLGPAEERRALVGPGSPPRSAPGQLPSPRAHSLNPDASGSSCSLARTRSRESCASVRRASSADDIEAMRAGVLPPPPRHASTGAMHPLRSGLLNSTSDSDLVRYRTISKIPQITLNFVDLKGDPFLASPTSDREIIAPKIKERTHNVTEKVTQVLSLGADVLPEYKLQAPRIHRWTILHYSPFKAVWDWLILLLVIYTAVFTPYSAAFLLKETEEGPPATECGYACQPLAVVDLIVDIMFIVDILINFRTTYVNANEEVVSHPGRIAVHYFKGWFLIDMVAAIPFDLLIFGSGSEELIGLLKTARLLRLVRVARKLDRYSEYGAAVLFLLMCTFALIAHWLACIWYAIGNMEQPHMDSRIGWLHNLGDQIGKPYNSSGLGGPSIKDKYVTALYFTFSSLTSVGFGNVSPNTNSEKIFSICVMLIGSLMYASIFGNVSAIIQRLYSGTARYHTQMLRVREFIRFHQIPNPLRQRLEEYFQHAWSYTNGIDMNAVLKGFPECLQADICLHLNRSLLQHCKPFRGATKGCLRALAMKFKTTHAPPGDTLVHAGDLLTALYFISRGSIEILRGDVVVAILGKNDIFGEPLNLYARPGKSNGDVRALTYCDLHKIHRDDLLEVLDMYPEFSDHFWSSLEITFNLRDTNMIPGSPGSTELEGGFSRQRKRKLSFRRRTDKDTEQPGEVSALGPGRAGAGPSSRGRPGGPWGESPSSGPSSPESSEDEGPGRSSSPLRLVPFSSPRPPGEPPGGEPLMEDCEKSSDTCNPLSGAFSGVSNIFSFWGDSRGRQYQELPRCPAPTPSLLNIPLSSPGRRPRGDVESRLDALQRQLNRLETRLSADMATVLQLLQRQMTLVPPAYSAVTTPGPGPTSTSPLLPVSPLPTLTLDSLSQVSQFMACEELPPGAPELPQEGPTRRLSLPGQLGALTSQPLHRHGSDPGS
row,Structure (SMILES),"hERG current change (%, negative = inhibition) at 10uM [%]"
1,O=C(c1ccccn1)N(Cc1ccco1)C1(C(=O)NC2CCCC2)CCCCC1,-5.62
2,CCOC(=O)N1CCC(N2Cc3cccc(C(=O)NCc4ccccn4)c3C2=O)CC1,-34.5
3,COc1ccc(NC(=O)CSc2nnc(NC(=O)C3CCC3)s2)c(OC)c1,12.6
4,O=C(Nc1ccc(-c2nc3ccccc3o2)cc1)c1ccc(N2C(=O)C3C4C=CC(C4)C3C2=O)cc1 (stereo not shown),3.26
5,CC(=O)c1c(O)cc(C)oc1=O,25.5
6,COc1ccc(OCc2cc(C(=O)N(C)CC3CCCCO3)no2)c(Cl)c1 (stereo not shown),-17.4
7,COc1ccc(CCN(C)C(=O)C2CCN(Cc3ccc(C)cc3)CC2)cc1OC.O=C(O)C(=O)O,-60.8
8,COc1ccccc1N1CCN(Cc2nnnn2CCc2ccccc2)CC1.Cl,8.3
9,CCc1ccc(C2=NNC(=Nc3c(C)n(C)n(-c4ccccc4)c3=O)SC2)cc1,34.4
10,COC(=O)[C@@]12CCCN1[C@H](c1ccc(-c3ccc(OC)cc3)c(OC)c1)[C@@H]1C(=O)N(C)C(=O)[C@@H]12.O=C(O)C(F)(F)F,-9.37
11,COc1ccc(NC(=S)N2CCN(CCN=CC3=C(O)CC(c4ccccc4)CC3=O)CC2)cc1 (stereo not shown),-45.7
12,O=C(NCc1cccnc1)c1cccs1,11.7
13,COc1ccc(C2c3c(ncn(CCN4CCOCC4)c3=N)Oc3ccc4ccccc4c32)cc1OC (stereo not shown),-16.6
14,COc1cc2c(cc1OC)C(C(=O)N1CCN(c3ccccc3)CC1)C(c1cccs1)N(C)C2=O (stereo not shown),-68.1
15,CC1CC(C)CN(CC(O)COCCOc2ccc(Br)cc2)C1.Cl (stereo not shown),-71.6
16,Cn1c(=O)[nH]c(=O)c2c1nc(SCCO)n2CCCc1ccccc1,-4.68
17,O=C(CSc1nc2ncc(Br)cc2[nH]1)c1ccc([N+](=O)[O-])cc1,-66.9
18,CC(C)(CNC(=O)c1cc(Cl)c(O)c(Cl)c1)N1CCCCC1,4.69
19,CN(CC(=O)Nc1ccc2c(c1)OCO2)S(=O)(=O)c1ccc(F)cc1,-4.45
20,Cc1ccc(-c2cc(-c3ccccc3Cl)c(C#N)c(N)n2)o1,3.05
21,CC(OC(=O)c1cccc(S(=O)(=O)Nc2ccccc2F)c1)C(=O)NCc1ccc2c(c1)OCO2 (stereo not shown),12.8
22,Cc1ccc2c(c1)[nH]c1c(N3CCN(Cc4ccccc4)CC3)ncnc12,-24.5
23,OCC1(Cc2ccc(Cl)cc2)CCN(CCCc2ccccc2)CC1,-83.9

row,Structure (SMILES),"hERG current change (%, negative = inhibition) at 10uM [%]"
1,CCCn1c(=O)[nH]c(=O)c2c1nc(-c1ccc(C#N)cc1)n2CCOC,-2.78
2,Cc1c(C(=O)Nc2ccc(OCc3ccccc3)cc2)cccc1[N+](=O)[O-],-0.125
3,COc1cccc(C=O)c1OCCN1C(=O)c2ccccc2C1=O,4
4,O=C(N/N=C/c1ccc(-c2cccc([N+](=O)[O-])c2)o1)c1ccc([N+](=O)[O-])cc1,-40
5,CCN(CCO)C(=O)C12CCC(C)(C(=O)C1)C2(C)C (stereo not shown),-9.66
6,O=C(NCC1CCCCC1)C1(CC2CC(c3cccc(Br)c3)=NO2)CCNCC1 (stereo not shown),-24.1
7,O=CN1CCCN(Cc2nc(Cc3ccccc3F)no2)CC1,16.1
8,Br.CCOC(=O)c1c(CSC(=N)N)n(-c2ccc(C)cc2)c2cc(Br)c(OC(C)=O)cc12,-65.4
9,Cc1ccc(-c2noc(CSc3nnc(-c4ccncc4)n3-c3ccc(F)cc3)n2)cc1,-10.3
10,CCN1CCN(c2c(Cl)cccc2NC(=O)c2cccs2)CC1,-73.8
11,Cc1ccc(S(=O)(=O)c2cnc(-c3ccccc3)nc2N2CCCCC2)cc1,25.7
12,COc1ccc(-c2[nH]ncc2-c2nc(C)cs2)c(O)c1,13.5
13,Nc1nc(CSC(=S)N2CCN(c3ccccc3)CC2)nc(Nc2ccc(F)cc2)n1,2.14
14,OCCOc1ccc(CN2CCCC(N3CCN(c4ccc(F)cc4)CC3)C2)cc1 (stereo not shown),-69.8
15,COc1cccc(-n2nnc3c(=O)n(CC(=O)OCc4ccccc4)cnc32)c1,9.39
16,Cc1nc(NC2CCCCC2)c2nnn(Cc3ccccc3Cl)c2n1,8.09
17,CC(C)=CCCC(C)NC(=O)NC1CCCCC1 (stereo not shown),-3.64
18,CCCCCCN1C=CC(=C/C=C(\C#N)C(=O)OCC)C=C1,-4.32
19,CCn1c(/C=C/c2c[nH]c3ccccc23)nc2ccccc2c1=O,20.5
20,CC1(OC(=O)C2CCCC2)C(=O)C=C2C=C(c3ccsc3)N(Cc3ccc4c(c3)OCO4)C=C2C1=O (stereo not shown),-79.6
21,COc1ccc(N2CCN(C3CCCN(Cc4cccc(C(C)=O)c4)C3)CC2)cc1 (stereo not shown),-30.2
22,OC1(c2ccc(Br)cc2)CN(c2ccccc2)C2=[N+]1CCS2.[Br-] (stereo not shown),-19.5
23,COc1ccc2nc(Sc3c([N+](=O)[O-])nc(C)n3Cc3ccccc3)[nH]c2c1,-12.7

row,Structure (SMILES),"hERG current change (%, negative = inhibition) at 10uM [%]"
1,COC(=O)C1=C(C(=O)OC)C(c2ccc(OC)c(OC)c2)c2sc(=O)[nH]c2S1 (stereo not shown),-54.8
2,CCOC(=O)C1=CN(c2cccc(F)c2)C=C(C(=O)OCC)C1c1cc(OC)c(O)c([N+](=O)[O-])c1,-3.91
3,O=C(CCNS(=O)(=O)c1ccccc1)OCC(=O)c1ccc(Cl)cc1,-30
4,Cn1c(=O)n(CC(=O)O)c(=O)c2c1nc1n2CCCN1CCc1ccccc1,13.6
5,COc1ccc(-c2c(C#Cc3ccsc3)c3cc(-c4ccc5[nH]ccc5c4)ccc3n2C)cc1,24.1
6,O=C(C[C@H]1C(=O)N(C2CCCCC2)C[C@@H]1Cc1ccccc1)Nc1ccccc1,-27.4
7,CC(C)c1ccc(O)c(NC(=O)c2cccnc2)c1,6.07
8,CCN(Cc1cc2ccccc2[nH]c1=O)C(=O)C1CCCCC1,-13.3
9,CC(C)c1ccc(CN(C)C(=O)c2ccc(S(=O)(=O)NCc3ccco3)cc2)cc1,-33.7
10,Cc1cc(C(=O)NNC(=O)c2cccs2)c(C)o1,7.06
11,COc1cc2ccccc2cc1C(=O)OCC(=O)N(C)c1c(N)n(Cc2ccccc2)c(=O)[nH]c1=O,3.29
12,Cc1cccc(-c2ncc(CN3CCN(CCC(C)C)C(CCO)C3)cn2)c1 (stereo not shown),-45
13,CC(=O)c1cccc(OCc2cc(C(=O)NC(C)Cc3cccnc3)no2)c1 (stereo not shown),-6.23
14,CCC(=O)c1ccc(OCC(O)CN2CCCCC2)cc1.Cl (stereo not shown),-21.8
15,Cc1nc(Sc2nnnn2-c2ccccc2)c(C#N)c(C)c1C,-21.3
16,COCCNC(=O)C1CC(c2ccc([N+](=O)[O-])cc2)=NO1 (stereo not shown),-0.798
17,NS(=O)(=O)c1ccc(CCNC(=O)c2cc([N+](=O)[O-])ccc2N2CCOCC2)cc1,-15.2
18,Cc1ccc(NC(=O)CN2CCN(CCN=CC3=C(O)CC(c4ccccc4)CC3=O)CC2)cc1 (stereo not shown),-67.4
19,O=C(Cc1ccccc1[N+](=O)[O-])NCc1ccncc1,6.57
20,CC(=O)NC1(c2cccc(F)c2)CCN(C(=O)Nc2ccc(C#N)cc2)CC1,-13.8
21,CCN(CC(=O)NCc1ccc(Cl)cc1)C(=O)c1ccc(S(=O)(=O)NCc2ccco2)cc1,-54.9
22,O=C(C1CCCN(S(=O)(=O)c2ccc(Br)cc2)C1)N1CCOCC1 (stereo not shown),-13.8
23,O=C(CSc1nc(NS(=O)(=O)c2ccccc2)cc(=O)[nH]1)Nc1ccc(F)cc1,10.7

row,Structure (SMILES),"hERG current change (%, negative = inhibition) at 10uM [%]"
1,Cc1cnc(C(=O)Nc2cc(S(=O)(=O)N3CCOCC3)ccc2N2CCN(C)CC2)cn1,-18.6
2,CC(C)C1N(C(=O)CN2CCCC2)CCN1S(=O)(=O)c1ccccc1 (stereo not shown),11
3,CC(CCc1ccccc1)NC(=O)CCC1CCCC1 (stereo not shown),-24.5
4,CCN(CC(=O)N1CCCCC1)S(=O)(=O)c1ccccc1,-7.12
5,CN(C)C(=O)c1cc2cc(Br)ccc2s1,-3.77
6,CN(C)c1ccc(C=NCCC2(c3ccccc3)CCOC(C)(C)C2)cc1 (stereo not shown),15.3
7,O=C(c1cc(COc2cccc(C(F)(F)F)c2)on1)N1CCSCC1,-17
8,OC(COc1ccccc1)CN1CCN(C(c2ccccc2)c2ccccc2)CC1 (stereo not shown),-69.6
9,CC(=O)c1ccc(N2CCN(C(=O)c3ccc(NC4=NC5CS(=O)(=O)CC5S4)cc3)CC2)cc1 (stereo not shown),-1.77
10,CN(C)c1ccc(/C=N/N(Cc2ccccc2)c2ccccc2)cc1,3.54
11,CCCCn1c(=O)n(C)c(=O)c2c(C(F)(F)F)cc(-c3ccncc3)nc21,-28
12,CCOc1ccc(C(O)(c2ccccc2)C(CN2CCCC2)c2ccccc2)cc1.Cl (stereo not shown),-34
13,O=C(Nc1ccc(Cl)cn1)c1cccc(S(=O)(=O)N2CCOCC2)c1,-65.4
14,Cc1noc(C)c1COc1cccc(C(=O)NCc2ccccc2Cl)c1,-11.3
15,N/C(Cc1ccc([N+](=O)[O-])cc1)=N\OC(=O)CC1CCCCC1,-68.5
16,O=C(OC1CCCCC1)c1cc2ccccc2oc1=O,-32.6
17,OCCC1CN(Cc2cn[nH]c2C2CCCCC2)CCN1Cc1ccccc1 (stereo not shown),0.824
18,COc1cc(OC)cc(C(=O)NC(C)c2cnn(-c3ccccc3C)c2C)c1 (stereo not shown),-1.48
19,CCc1ccc(C(=O)Nc2cccc(-c3nn[nH]n3)c2)s1,16.9
20,O=C(O)C(=O)O.c1ccc(-c2ccccc2OCCCN2CCOCC2)cc1,-37.1
21,CCCCCC1CC(CC(=O)Nc2ccc([N+](=O)[O-])cc2)OC1=O (stereo not shown),-53.1
22,CCCCN(CC)C(=O)Cc1c(C(=O)O)[nH]c2ccc(Cl)cc12,12.4

# Reference: publication PMC4336329 (PLoS ONE, 2015)
